Laboratory results as given in PubChem BioAssay (Tox21).
Records with an inconclusive call do not appear. Entries that show only a call come without a potency. Where a structure was tested more than once in an assay, its records may differ in their call. Activity calls are given as the source filed them. Unless noted, calls come from the whole dose curve.

Assays:
[1] = Nuclear factor erythroid 2-related factor 2/antioxidant responsive element (Nrf2/ARE) small molecule agonists: luciferase reporter gene qHTS assay in human keratinocytes (AID 1919969); note: nearly all actives have a fitted effect of over 35% in size; note: potency is the fitted concentration of half-maximal effect
[2] = target: Gonadotropin-releasing hormone receptor (Homo sapiens) (UniProt P30968); experiment: Human gonadotropin-releasing hormone receptor (GnRHR) small molecule agonists, calcium flux assay in GnRHR-HEK293 cells (AID 1920063); note: nearly all actives have a fitted effect of over 35% in size; note: potency is the fitted concentration of half-maximal effect
Procedure, shortened: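 Calcium-dye fluorescence, Ex/Em=480/540, recorded every 1 sec over 3 min after compound addition to GnRHR-HEK293 cells. Cells had been seeded 18 hours earlier and dye-loaded for 1 hour at 37 C. Fifteen concentrations, triplicates.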

[3] = target: KiSS-1 receptor (Homo sapiens) (UniProt Q969F8); experiment: Human kisspeptin (KISS1R) small molecule agonists, calcium flux assay in KISS1R-HEK293 cells (AID 1920064; active = well fitted activation curve with a large enough effect in the repeat runs; note: potency is the fitted concentration of half-maximal effect)
Procedure, shortened: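 Calcium flux read-out: kinetic fluorescence at Ex/Em=480/540, 1 s intervals over 3 min, after pin-tool compound addition to dye-loaded KISS1R-HEK293 cells. Fifteen concentrations, triplicates.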

[4] = G protein-coupled receptor (GPCR) small molecule agonists, calcium flux assay: HEK293 wild type cell line counter screen (AID 1920065); note: potency is the fitted concentration of half-maximal effect
Procedure, shortened: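 Agonist mode; 18 h seeding at 37 C, 1 h dye load at 37 C; compounds pinned from DMSO, ATP as positive control; kinetic fluorescence 480/540 nm, 3 min, 1 s reads; 15 concentrations, triplicate.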

[5] = p53 small molecule agonists, cell-based qHTS assay with human liver microsomes: qHTS cell viability counter screen (AID 1963579); note: nearly all actives have a fitted effect of over 45% in size
Procedure, shortened: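 HLM-supplemented (0.5 mg/mL final) and NADPH-supplemented (0.5 mg/mL final) p53RE-bla cultures, 4,000 cells per well, were dosed with compounds in DMSO for 16 h at 37 C; luminescent ATP detection (CellTiter-Glo, 30 min, room temperature) quantified surviving cells.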

[6] = p53 small molecule agonists, cell-based qHTS assay with rat liver microsomes: qHTS cell viability counter screen (AID 1963580); note: nearly all actives have a fitted effect of over 45% in size
Procedure, shortened: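 Luminescent ATP readout (CellTiter-Glo, 30 min at room temperature) reports viability of p53RE-bla HCT-116 cells after 16 h at 37 C with test compounds under metabolic activation by rat liver microsomes and NADPH at 0.5 mg/mL final each.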

[7] = p53 small molecule agonists, cell-based qHTS assay: qHTS cell viability counter screen (AID 1963581); note: nearly all actives have a fitted effect of over 45% in size
Procedure, shortened: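 Cytotoxicity read-out: ATP-based luminescence (CellTiter-Glo, 30 min RT) measured in the same wells as the p53 reporter assay, HCT-116 p53RE-bla cells, 16 h compound exposure at 37 C.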

[8] = target: Beta-2 adrenergic receptor (Homo sapiens) (UniProt P07550); experiment: Adrenergic beta2 receptor (ADRB2) small molecule antagonists, cell-based qHTS assay (AID 1963592); note: nearly all actives have a fitted effect of over 50% in size; note: potency is the fitted concentration of half-maximal effect; for activity change, negative = inhibition: series mostly up to about 92 µM
Procedure, shortened: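 Assay format: CHO-ADRB2 cells, 18-20hr seeding at 37C/5% CO2, then compound plus 1nM isoproterenol agonist mix for 0.5hr RT. Homogeneous time-resolved fluorescence cAMP detection after 1hr, expressed as 665/615 nm ratio.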

[9] = target: D(2) dopamine receptor (Homo sapiens) (UniProt P14416); experiment: Dopamine D2 receptor (DRD2) small molecule antagonists, cell-based qHTS assay (AID 1963595; active = well fitted inhibition curve with a large enough effect in the signal ratio in the repeat runs, with a control signal flat; the % refers to the signal ratio)
Procedure, shortened: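 Antagonist mode in DRD2-HEK293 cells: after compound addition with 0.1 mM Ro20-1724, cells received quinpirole (12 nM) and NKH477 (200 nM) for 30 min at room temperature; HTRF cAMP read after 1 h detection.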

[10] = target: 5-hydroxytryptamine receptor 2A (Homo sapiens) (UniProt P28223); experiment: 5-hydroxytryptamine receptor 2A (HTR2A) small molecule antagonists, cell-based qHTS assay (AID 1963586); note: nearly all actives have a fitted effect of over 45% in size
Procedure, shortened: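 CHO cells stably expressing human HTR2A were plated for 18 h at 37 C, then loaded with calcium dye for 1 h. Compounds were preincubated 5 min at room temperature before DOI (4 nM solution) was added. Kinetic fluorescence was read for 3 min.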

[11] = target: 5-hydroxytryptamine receptor 2A (Homo sapiens) (UniProt P28223); experiment: 5-hydroxytryptamine receptor 2A (HTR2A) small molecule agonists, cell-based qHTS assay (AID 1963587); note: nearly all actives have a fitted effect of over 30% in size; note: potency is the fitted concentration of half-maximal effect
Procedure, shortened: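 HTR2A-CHO cells, plated 18 h at 37 C/5% CO2, dye-loaded 1 h at 37 C; compounds in DMSO added by pin tool (agonist mode). Intracellular calcium flux read as kinetic fluorescence on FDSS over 2 min at 1 s intervals.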

[12] = target: Muscarinic acetylcholine receptor M1 (Homo sapiens) (UniProt P11229); experiment: Cholinergic receptor muscarinic 1 (CHRM1) small molecule antagonists, cell-based qHTS assay (AID 1963588); note: nearly all actives have a fitted effect of over 40% in size
Procedure, shortened: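 Compounds were tested at 15 concentrations in three independent runs. Dye-loaded CHRM1-CHO cells were exposed 5 min at room temperature before stimulation by acetylcholine added at 50nM. Intracellular calcium was read kinetically on FDSS for 3 min.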

[13] = target: Muscarinic acetylcholine receptor M1 (Homo sapiens) (UniProt P11229); experiment: Cholinergic receptor muscarinic 1 (CHRM1) small molecule agonists, cell-based qHTS assay (AID 1963589); note: nearly all actives have a fitted effect of over 35% in size; note: potency is the fitted concentration of half-maximal effect
Procedure, shortened: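 Calcium flux read-out: kinetic fluorescence at 1 sec intervals after pin-tool compound addition to dye-loaded CHRM1-CHO cells (human M1). Agonist mode; 15 concentrations tested in triplicate independent runs.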

[14] = target: D(2) dopamine receptor (Homo sapiens) (UniProt P14416); experiment: Dopamine D2 receptor (DRD2) small molecule agonists, cell-based qHTS assay (AID 1963594); note: nearly all actives have a fitted effect of over 35% in size; note: potency is the fitted concentration of half-maximal effect
Procedure, shortened: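 HEK293 cells stably expressing DRD2 were cultured 24 h at 37 C, then given Ro20-1724 (0.1 mM final) and compounds for 10 min at room temperature. NKH477 (200nM) was then added for 30 min. cAMP was read by HTRF.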

[15] = cAMP Responsive Elements (CRE) small molecule agonists, cell-based qHTS assay (AID 1963590)
Procedure, shortened: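 Beta-lactamase reporter readout: LiveBLAzer B/G FRET substrate, 2 h at room temperature, added after 3 h compound treatment of CRE-bla HEK 293T cells at 37 C/5% CO2.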

[16] = cAMP Responsive Elements (CRE) small molecule antagonists, cell-based qHTS assay (AID 1963591; active = well fitted inhibition curve with a large enough effect in the signal ratio in the repeat runs, not every such curve was filed as active; the % refers to the signal ratio)
Procedure, shortened: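 HEK293T CRE-bla; 18 h preincubation; compound pin-transfer; NKH477 0.25 uM final, 3 h, 37 C; LiveBLAzer FRET substrate 2 h RT.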

[17] = p53 small molecule agonists, cell-based qHTS assay (AID 1963582; active = well fitted activation curve with a large enough effect in the signal ratio in the repeat runs, not every such curve was filed as active; the % refers to the signal ratio)
Procedure, shortened: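 Fluorescence intensity read-out of a beta-lactamase reporter under a p53 response element. Cells were exposed to DMSO-dissolved compounds for 16 h at 37 C, then developed with FRET substrate for 2 h at RT.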

[18] = target: Beta-2 adrenergic receptor (Homo sapiens) (UniProt P07550); experiment: Adrenergic beta2 receptor (ADRB2) small molecule agonists, cell-based qHTS assay (AID 1963593);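 note: CHO cells stably overexpressing human ADRB2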
Procedure, shortened: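 CHO cells stably over-expressing ADRB2 were plated overnight at 37C, then dosed with compounds plus a stimulation mix containing 100uM IBMX and 25uM Ro-20-1724 for 0.5hr at room temperature. cAMP was measured by HTRF competition, 1hr.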

Gonadotropin-releasing hormone receptor (Homo sapiens), sequence (P30968 whole entry, looked up): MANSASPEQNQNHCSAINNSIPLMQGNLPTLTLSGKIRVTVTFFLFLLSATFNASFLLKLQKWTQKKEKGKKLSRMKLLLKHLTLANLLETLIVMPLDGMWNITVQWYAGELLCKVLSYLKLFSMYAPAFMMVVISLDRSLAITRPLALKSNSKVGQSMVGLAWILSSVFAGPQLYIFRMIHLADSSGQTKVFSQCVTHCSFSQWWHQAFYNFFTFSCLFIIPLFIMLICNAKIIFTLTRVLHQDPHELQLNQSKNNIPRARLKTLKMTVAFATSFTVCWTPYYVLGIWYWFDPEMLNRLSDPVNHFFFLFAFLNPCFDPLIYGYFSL
D(2) dopamine receptor (Homo sapiens), sequence (P14416 whole entry, looked up): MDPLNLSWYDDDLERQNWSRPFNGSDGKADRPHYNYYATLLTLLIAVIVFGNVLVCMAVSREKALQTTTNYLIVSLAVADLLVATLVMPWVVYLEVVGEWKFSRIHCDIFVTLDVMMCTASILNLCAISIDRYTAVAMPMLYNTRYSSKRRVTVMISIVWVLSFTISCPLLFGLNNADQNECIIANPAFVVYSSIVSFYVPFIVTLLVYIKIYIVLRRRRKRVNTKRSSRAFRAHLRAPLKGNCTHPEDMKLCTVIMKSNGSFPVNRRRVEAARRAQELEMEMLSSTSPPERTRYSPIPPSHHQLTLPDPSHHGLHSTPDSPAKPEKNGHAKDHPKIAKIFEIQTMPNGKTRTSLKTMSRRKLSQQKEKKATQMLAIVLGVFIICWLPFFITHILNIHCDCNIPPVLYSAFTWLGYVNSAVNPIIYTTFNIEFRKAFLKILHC
5-hydroxytryptamine receptor 2A (Homo sapiens), sequence (P28223 whole entry, looked up): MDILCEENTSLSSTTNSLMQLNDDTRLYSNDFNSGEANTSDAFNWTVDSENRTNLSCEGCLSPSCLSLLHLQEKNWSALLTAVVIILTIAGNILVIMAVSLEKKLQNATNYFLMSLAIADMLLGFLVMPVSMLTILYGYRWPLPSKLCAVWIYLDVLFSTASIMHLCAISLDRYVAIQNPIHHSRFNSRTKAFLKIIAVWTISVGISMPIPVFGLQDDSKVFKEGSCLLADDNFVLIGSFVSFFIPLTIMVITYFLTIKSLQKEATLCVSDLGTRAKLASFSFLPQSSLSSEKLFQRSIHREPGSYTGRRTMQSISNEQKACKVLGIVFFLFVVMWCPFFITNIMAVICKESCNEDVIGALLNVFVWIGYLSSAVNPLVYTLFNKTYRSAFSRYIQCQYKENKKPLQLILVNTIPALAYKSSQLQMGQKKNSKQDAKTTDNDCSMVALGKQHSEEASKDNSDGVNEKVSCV
Beta-2 adrenergic receptor (Homo sapiens), sequence (P07550 whole entry, looked up): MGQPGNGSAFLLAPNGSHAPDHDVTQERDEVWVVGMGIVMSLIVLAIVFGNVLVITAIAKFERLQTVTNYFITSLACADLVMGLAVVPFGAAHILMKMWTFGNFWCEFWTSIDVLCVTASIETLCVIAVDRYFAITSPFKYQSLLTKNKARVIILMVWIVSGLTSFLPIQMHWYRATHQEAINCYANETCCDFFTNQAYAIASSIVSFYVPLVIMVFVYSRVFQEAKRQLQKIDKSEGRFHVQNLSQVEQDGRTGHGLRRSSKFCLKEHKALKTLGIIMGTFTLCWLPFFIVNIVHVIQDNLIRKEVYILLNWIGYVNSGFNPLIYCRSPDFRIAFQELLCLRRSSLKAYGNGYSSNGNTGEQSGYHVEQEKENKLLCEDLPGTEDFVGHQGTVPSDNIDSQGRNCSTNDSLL
KiSS-1 receptor (Homo sapiens), sequence (Q969F8 whole entry, looked up): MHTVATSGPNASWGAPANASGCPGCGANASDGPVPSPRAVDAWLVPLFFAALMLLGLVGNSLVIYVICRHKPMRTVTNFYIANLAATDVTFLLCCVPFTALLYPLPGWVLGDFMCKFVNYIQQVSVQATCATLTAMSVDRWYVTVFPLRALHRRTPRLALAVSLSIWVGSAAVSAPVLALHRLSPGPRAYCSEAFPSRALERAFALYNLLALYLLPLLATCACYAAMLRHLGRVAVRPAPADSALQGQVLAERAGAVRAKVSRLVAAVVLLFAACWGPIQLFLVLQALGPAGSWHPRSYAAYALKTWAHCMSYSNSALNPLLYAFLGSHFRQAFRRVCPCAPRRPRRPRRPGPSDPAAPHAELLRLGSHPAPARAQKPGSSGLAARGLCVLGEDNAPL
Muscarinic acetylcholine receptor M1 (Homo sapiens), sequence (P11229 whole entry, looked up): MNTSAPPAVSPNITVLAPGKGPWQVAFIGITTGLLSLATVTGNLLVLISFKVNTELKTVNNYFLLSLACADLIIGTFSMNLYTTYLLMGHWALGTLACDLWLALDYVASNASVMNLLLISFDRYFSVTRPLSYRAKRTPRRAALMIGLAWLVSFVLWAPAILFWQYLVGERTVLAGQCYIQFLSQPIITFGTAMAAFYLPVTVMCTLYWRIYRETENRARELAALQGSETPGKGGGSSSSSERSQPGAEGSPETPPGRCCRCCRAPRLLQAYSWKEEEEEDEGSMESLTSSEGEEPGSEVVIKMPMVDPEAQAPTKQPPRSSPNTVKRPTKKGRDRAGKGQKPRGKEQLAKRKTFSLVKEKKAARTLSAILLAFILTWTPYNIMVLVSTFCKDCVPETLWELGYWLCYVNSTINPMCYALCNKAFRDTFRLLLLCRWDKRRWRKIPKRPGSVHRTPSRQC

For `CC(C)c1nc(CN(C)C(=O)N[C@H](C(=O)N[C@@H](Cc2ccccc2)C[C@H](O)[C@H](Cc2ccccc2)NC(=O)OCc2cncs2)C(C)C)cs1`, the Potency [1] was “inactive”, the Potency [2] was “inactive” and the Potency [3] was “inactive”. For the same compound, the Potency [4] was “inactive”, the Potency [5] was “inactive” and the Potency [6] was “inactive”. For the same compound, the Potency [7] was “inactive”, the Potency [8] was “inactive” and the Potency [9] was “inactive”.
For `c1ccc2c(c1)-c1ccc3ccc4cccc5cc-2c1c3c45`, the Potency [1] was 13.3 µM (active), the Potency [2] was 6.74 µM (active) and the Potency [3] was “inactive”. For the same compound, the Potency [4] was “inactive”, the Potency [5] was “inactive” and the Potency [6] was “inactive”. The Potency [7] was “inactive”, the Potency [10] was “inactive” and the Potency [11] was 10.7 µM (active). For the same compound, the Potency [12] was “inactive”, the Potency [13] was “inactive” and the Potency [8] was “inactive”. For the same compound, the Potency [14] was “inactive” and the Potency [9] was “inactive”.
For `CCCCCCCCCCCCCOC(=O)CCSCCC(=O)OCCCCCCCCCCCCC`, the activity, positive = activation [1] was 4.84% [at 19 µM] (inactive), the activity change [2] was 1.53% [at 11.8 µM, stronger effect = higher value] (inactive) and the activation [3] was 1.75% [at 15.8 µM] (inactive). For the same compound, the activation [4] was -0.388% [at 11.8 µM] (inactive), the activity change, negative = cytotoxicity [5] was -3.75% [at 13.5 µM] (inactive) and the activity change, negative = cytotoxicity [6] was -0.0386% [at 13.5 µM] (inactive). For the same compound, the activity change, negative = cytotoxicity [7] was -3.06% [at 13.5 µM] (inactive), the activity, negative = inhibition [10] was 1.85% [at 12.7 µM] (inactive) and the activity, negative = inhibition [12] was 18% [at 12.6 µM] (inactive). For the same compound, the activation [13] was -0.105% [at 15.8 µM] (inactive), the activation [15] was -0.927% [at 19 µM] (inactive) and the activity change, negative = inhibition [16] was -14% [at 18.9 µM] (inactive). The activity change, negative = inhibition [8] was -0.103% [at 19 µM] (inactive), the activation [14] was 5.42% [at 19 µM] (inactive) and the activity change, negative = inhibition [9] was -7.07% [at 18.9 µM] (inactive).
In the case of `C=CC(C)(C)CC(=O)OC`, the Potency [1] is reported as “inactive”, the Potency [2] is reported as “inactive” and the Potency [3] is reported as “inactive”. The Potency [4] was “inactive”, the Potency [5] was “inactive” and the Potency [6] was “inactive”. The Potency [10] was “inactive”, the Potency [11] was “inactive” and the Potency [13] was “inactive”. The Potency [15] was “inactive”, the Potency [8] was “inactive” and the Potency [14] was “inactive”. The Potency [9] was “inactive”.
For `O=C1OC2(c3ccc(O)cc3Oc3cc(O)ccc32)c2ccc(N=C=S)cc21`, the Potency [1] was “inactive”, the Potency [2] was 14.1 µM (active) and the Potency [3] was 44.4 µM (active). The Potency [4] was 39.6 µM (active), the Potency [5] was “inactive” and the Potency [6] was “inactive”. For the same compound, the Potency [7] was “inactive”, the Potency [17] was “inactive” and the Potency [11] was 17.7 µM (active). The Potency [12] was “inactive”, the Potency [13] was 22.3 µM (active) and the Potency [16] was “inactive”. For the same compound, the Potency [18] was “inactive”.
For `Cc1ccc(C)c([N+](=O)[O-])c1`, the Potency [1] was “inactive”, the Potency [2] was “inactive” and the Potency [3] was “inactive”. The Potency [4] was “inactive”, the Potency [5] was “inactive” and the Potency [6] was “inactive”. The Potency [7] was “inactive”, the Potency [11] was “inactive” and the Potency [12] was “inactive”. The Potency [13] was “inactive”, the Potency [15] was “inactive” and the Potency [16] was “inactive”. The Potency [8] was “inactive”, the Potency [14] was “inactive” and the Potency [9] was “inactive”.
With `CCCCCCC(O)CCCCCCCCCCC(=O)O` (stereo not drawn) the Potency [1] was “inactive”, the Potency [2] was “inactive” and the Potency [3] was “inactive”. The Potency [4] was “inactive”, the Potency [5] was “inactive” and the Potency [6] was “inactive”. The Potency [7] was “inactive”, the Potency [10] was “inactive” and the Potency [11] was 3.9 µM (active) and inactive. For the same compound, the Potency [12] was “inactive”, the Potency [13] was “inactive” and the Potency [15] was “inactive”. For the same compound, the Potency [8] was “inactive”, the Potency [18] was “inactive” and the Potency [14] was “inactive”. The Potency [9] was “inactive”.
In the case of `O=C1OC2(c3ccccc31)c1ccc(O)c(Br)c1Oc1c2ccc(O)c1Br`, the Potency [1] is reported as “inactive”, the Potency [2] is reported as 13.8 µM (active) and the Potency [3] is reported as 7.76 µM (active). For the same compound, the Potency [4] was 19.5 µM (active), the Potency [5] was “inactive” and the Potency [6] was “inactive”. For the same compound, the Potency [7] was “inactive”, the Potency [10] was “inactive” and the Potency [11] was 1.55 µM (active). For the same compound, the Potency [12] was “inactive”, the Potency [13] was 24.5 µM (active) and the Potency [8] was 68.6 µM (active). For the same compound, the Potency [14] was 15.4 µM (active).
